Rows were chosen to be rich in hits. Some 4.8% of all compounds tested hit in one or more screens of this group.
Calb FLC = affects C. albicans growth with fluconazole; C. albicans CaCi-2 (fluconazole-resistant clinical isolate) + fluconazole, Alamar Blue growth, 48 h; growth inhibition, % (no concentration beside the values); 300,000 compounds, 0.57% hits; AID 1979;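 active = growth inhibition above about 58% in most replicates, limit read from the data, passing the limit was not always enough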;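 note: all wells also contain fluconazole at 8 µg/ml as a sub-toxic cotreatment; 0% = median of DMSO wells and 100% = median of geldanamycin control wells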
MPTP inh = inhibitors of mitochondrial permeability transition pore; AID 602449; 360,000 compounds, 1.4% hits; isolated mouse mitochondria, Ca2+ swelling absorbance, 30 min; inhibition, % at 10 µM;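 active = inhibition of 50% or more, scaled per plate between neutral and stimulator controls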;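 note: 0% = DMSO wells given calcium and 100% = 1 mM EGTA wells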
Mdm2 MdmX PPI = human Mdm2/MdmX binding inhibition; O15151+Q00987; SaOS-2 split-luciferase Mdm2/MdmX complementation, luminescence; inhibition, % at 8 µM; 330,000 compounds, 3% hits;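 active = inhibition of at least 50% at 8 µM in the primary screen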
CSC inhib = cancer stem cell inhibition | cancer stem cell-like cells viability, luminescence | inhibition, % at 7.5 µM | 300,000 compounds, 1.1% hits; in the data active = inhibition above about 75%; tested in HMLE shEcad cells
Beta cell apopt = beta cell apoptosis inhibition | INS-1E cytokine-induced death, ATP luminescence, 48 h; percent of positive-control rescue, neutral wells zero | protection from apoptosis, % (test concentration not listed) | 300,000 compounds, 0.8% hits | AID 435005;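 active = Every replicate reaches about 75%, or at least half do and their mean reaches it too, limit read from the data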;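 note: 0% = cytokine-treated negative control wells and 100% = positive control rescue; higher means more ATP so stronger rescue from cytokine killing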
Starred values were filed as active, the others as inactive; ? = inconclusive; nt = not tested or not shown.

SMILES	Calb FLC	MPTP inh	Mdm2 MdmX PPI	CSC inhib	Beta cell apopt
C/C(=N\NC(=O)c1ccccc1NC(=O)c1ccc(Cl)cc1)c1ccncc1	2	2	-117	136*	102*
Cn1cccc1-c1cc(C(=O)N2CCc3c([nH]c4ccccc34)C2c2ccccn2)[nH]n1 (stereo unspecified)	98*	-2	39	1	1
CCOC(=O)c1cccc(C2=CC(=O)C[C@H](c3ccc(Cl)cc3)C2)c1	nt	0	18	77*	2
O=C1c2[nH]nc(-c3ccccc3O)c2C(c2cccc(Cl)c2)N1Cc1ccco1 (stereo unspecified)	-7	39	17	92*	8
Cc1cc(N2CCOCC2)n2ncc(-c3ccccc3)c2n1	-14	-1	39	-5	100*
CC(C)c1cc(C(=O)Nc2cccc(C(F)(F)F)c2)no1	9	-1	-1	-10	-10
Cc1ccsc1-c1cc2nc(NCCCN(C)C)n(C)c(=O)c2s1	nt	0	nt	nt	nt
O=C1/C(=C/c2ccccc2)CCCc2ccccc21	-17	0	7	15	5
CCCc1ccc(O)c(N=Cc2cc(Br)cc(OCC)c2O)c1	-23	14	39	91*	-7
CCCCC(=O)Nc1ncc([N+](=O)[O-])s1	83*	1	-27	9	9
C=CCNCCCOc1ccc(Cl)cc1C(C)(C)C	-70	0	27	104*	-4
CCCN(CCC)S(=O)(=O)c1ccc(C(=O)Nc2nnc(-c3cccc(OC)c3)o2)cc1	-1	-27	44	20	9
O=c1c2ccccc2nc2n1CCc1c-2[nH]c2ccccc12	nt	0	-84	78*	1
CCOC(=O)/C=c1\s/c(=C\c2ccc3c(c2)OCCO3)c(=O)n1CC(=O)NCC1CCCO1 (stereo unspecified)	26	-2	17	0	-10
COc1ccc(N(C(=O)CCl)C(C(=O)NCCc2ccccc2)c2cccs2)cc1 (stereo unspecified)	4	2	nt	111*	-4
COc1cccc(C(=O)c2ncc(C(F)(F)F)cc2Cl)c1	31	-1	2	-10	-2
C=CCNC(=S)NNc1nc2c(c(=O)[nH]1)C1(CCCC1)Cc1ccccc1-2	?	11	4	6	-27
COc1ccccc1C(=O)Nc1ccc(Oc2ncnc3sc(-c4ccccc4)cc23)cc1	9	1	9	4	4
CCOC(=O)N1CCN(c2ccc(S(=O)(=O)N(Cc3ccccc3)Cc3ccccc3)cn2)CC1	3	44	12	-5	104*
FC(F)(F)c1cccc(NC(=S)N2CCN(c3cccc(C(F)(F)F)c3)CC2)c1	1	22	22	-4	-18
CCNC(=O)c1ccccc1SCc1ccccc1	7	2	-23	5	-3
C[C@]12CCC(O)CC1CCC1C2CC[C@]2(C)C(c3cc(C(F)(F)F)n[nH]3)CCC12 (stereo partly specified)	11	-3	29	112*	19
NC(=S)NNc1cccc(Cl)c1	85*	0	41	-9	-4
CN1/C(=C\C(=S)NC(=O)c2cccc(Br)c2)C(C)(C)c2ccccc21	-38	6	16	10	116*
O=C(CCc1ccccc1)NNC(=S)NC(=O)c1ccccc1	110*	6	24	3	3
SMILES	Calb FLC	MPTP inh	Mdm2 MdmX PPI	CSC inhib	Beta cell apopt
C/C(=N\NC(=O)C(=O)Nc1cccc(Cl)c1)c1ccncc1	-1	16	-6	36	81*
COc1ccc2[nH]c3c(c2c1)CCN1C(=O)C(CC(=O)NCCN2CCOCC2)C[C@H](C(=O)N2CCCCC2)[C@@]31CCc1ccccc1 (stereo partly specified)	nt	-3	6	nt	nt
Cc1c(C(=O)NN)sc(=S)n1C	-1	-1	13	1	-14
O=C(NNC(=S)Nc1ccc(F)c(Cl)c1)c1ccccc1Br	107*	26	-8	-1	6
C=CCOC(=O)c1ccccc1C(=O)OCC1CO1 (stereo unspecified)	nt	1	nt	nt	nt
CCCc1nc(NCCCOCC)c2nnn(Cc3ccccc3)c2n1	-1	-1	26	-13	3
O=C1N(c2ccccc2)c2ccccc2[C@]12C[C@H](O)CO2	nt	0	nt	nt	nt
Cc1cc(C)n(-c2nc(NCCO)c3c4c(sc3n2)CCCC4)n1	-5	-2	11	-3	80*
C/C(=N\Nc1ccc(Cl)c(C(=O)O)c1)c1ccccn1	-4	0	6	-10	-4
COc1ccc2c(c1)CCc1c(C(=O)N3CC4(C)CC3CC(C)(C)C4)noc1-2 (stereo unspecified)	-10	4	21	95*	-2
CC(C)C[C@H]1CN(CCCC[C@H]2CNC(=O)C(=O)N2Cc2ccccc2)C(=O)C(=O)N1CCC1CCCCC1	nt	-2	nt	nt	nt
CCOC(=O)CCN(Cc1ccccc1)S(=O)(=O)c1csc(C(N)=O)c1	6	0	0	-5	-7
COc1ccc(Br)cc1/C=C/C(=O)Nc1ccc2ccccc2c1	5	21	16	77*	11
COc1ccc(CCNc2cc(N3CCN(C(=O)c4ccc(C)cc4)CC3)ccc2[N+](=O)[O-])cc1OC	-7	nt	28	17	90*
CCOC(=O)C1(COCc2ccccc2)CCCCC1=O (stereo unspecified)	nt	-1	nt	nt	nt
CCOC(=O)c1c(CSc2ccc(C)cc2)oc2ccc(O)cc12	-10	26	25	135*	-7
O=C(CCn1cccn1)Nc1ccc2c(c1)OCO2	-9	0	-9	8	2
CN(C)CCN(C(=O)c1ccc2c(c1)OCCO2)c1nc2c(Cl)cccc2s1	3	2	-1	-5	-9
CC1(C(=O)OCC(=O)N2c3ccccc3Sc3ccccc32)CC1(Cl)Cl (stereo unspecified)	44	3	23	57	89*
CCN(CC)CCNC(=O)c1ccc(NC(=O)/C=C/c2cc(OC)c(OC)c(OC)c2)cc1	66*	-1	32	nt	5
Cc1ccc(C(=O)NC(=S)NNC(=O)c2ccccc2[N+](=O)[O-])cc1	114*	-2	-1	-8	4
CC(=O)Oc1cccc(C(=O)Nc2ccc(NC(=O)c3cccs3)cc2)c1	21	1	-33	14	8
CNc1oc(-c2ccc(Cl)cc2)nc1P(=O)(c1ccccc1)c1ccccc1	-7	3	31	120*	1
O=C(C1=C[C@@H](c2ccccc2)C[C@@H](OCc2ccc(CO)cc2)O1)N1CCCCCCC1	6	-2	13	1	3
O=[N+]([O-])c1cc(/C=N/Nc2nc3ccccc3[nH]2)c(O)cc1O	88*	nt	nt	64	94*
CCOc1cc(S(=O)(=O)Nc2ccc(CC)cc2)ccc1Cl	3	5	-7	123*	55
C#CCN(C(=O)c1cc(COc2cccc(C(F)(F)F)c2)on1)C1CCCCC1	-1	2	1	62	104*
Nc1nonc1-n1nnc(C(=O)N/N=C/c2cccc(O)c2)c1CN1CCCC1	5	2	17	-1	-1
N/C(=N\OC(=O)c1cc([N+](=O)[O-])ccc1Cl)c1ccccn1	10	0	35	-6	-6
COc1ccc(NS(=O)(=O)c2cccc(C(=O)N/N=C(\C)c3ccncc3)c2)cc1	0	0	11	-7	-3
